DT40 TDP1 no CPT: qHTS for Inhibitors of human tyrosyl-DNA phosphodiesterase 1 (TDP1): qHTS in cells in absence of CPT | DT40 Tdp1-/- hTDP1 cells, no CPT, ATP luminescence, 48 h | 15% of 420,000 active | Potency, µM (series often up to 46.2 µM), inactives show at the highest dose activity change, negative = growth inhibition, actives largely listed as inhibitors | AID 686978, 2013; note: potency is the fitted concentration of half-maximal effect; nearly all actives have a fitted effect of over 55% in size
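Growth kinetics read by CellTiter-Glo luminescence after ≥48 hr at 37 °C. Cells: DT40 Tdp1-/- stably carrying human TDP1, 400 per well, compound exposure in the absence of CPT (DMSO vehicle).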
TDP1 cell CPT: qHTS for Inhibitors of human tyrosyl-DNA phosphodiesterase 1 (TDP1): qHTS in cells in presence of CPT | 12% of 420,000 active | chicken DT40 Tdp1-/-;hTDP1 cells + 20 nM CPT, ATP luminescence, 48 h | Potency, µM (highest dose often 46.2 µM), for the others: at the top dose activity change, negative = growth inhibition, actives largely listed as inhibitors; note: potency is the fitted concentration of half-maximal effect; nearly all actives have a fitted effect of over 55% in size
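Chicken DT40 Tdp1-/- cells complemented with human TDP1, 400 cells/well, exposed to compounds plus 20 nM camptothecin for at least 48 h at 37 C; viability read as ATP content by CellTiter-Glo luminescence.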
IL1B secr inh: qHTS for Inhibitors of Inflammasome Signaling: IL-1-beta AlphaLISA Primary Screen | THP-1 LPS/ATP IL-1B secretion, AlphaLISA, 16 h; hits give low values | activity change, % at 57.5 µM | 4.7% of 360,000 active; in the data active = activity change below about -50%; inconclusive = mostly about -30% to -49%
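THP-1 cells pretreated 1 hr with compounds (up to 57.5 uM final), then stimulated with LPS (250 ng/mL final) plus ATP (1.25 mM final); secreted IL-1B measured by AlphaLISA after 16 hr, decreased signal indicating inhibition.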
HT1080NT lethal: qHTS for induction of synthetic lethality in tumor cells producing 2HG: qHTS for the HT-1080-NT fibrosarcoma cell line | HT-1080-NT fibrosarcoma viability, CellTiter-Glo ATP luminescence, 48 h | Potency, µM (highest dose often 46.1 µM), for inactives: at the top dose activity, negative = less viability, most hits filed as cytotoxic | 1.6% of 360,000 active | AID 686970, 2013;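 note: NT is the 2HG producing partner of a matched IDH1 knockdown line; potency is the fitted concentration of half-maximal effect; 0% = DMSO-treated cells and -100% = media-only wells without cells; nearly all actives have a fitted effect of over 55% in size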
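Compounds were tested in concentration-response format on HT-1080-NT cells for 48 hours at 37 degrees C. Cell viability came from CellTiter-Glo luminescence; curves were classified by r2, response magnitude and activity.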
HT1080 IDH1KD tx: qHTS for induction of synthetic lethality in tumor cells producing 2HG: qHTS for the HT-1080-IDH1KD cell line; Potency, µM (series often up to 46.1 µM), for the others: at the top dose activity, negative = toxicity, usual class: cytotoxic; 2% of 360,000 active; HT-1080 IDH1 knockdown viability, ATP luminescence, 48 h;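 note: potency is the fitted concentration of half-maximal effect; 0% = DMSO wells and -100% = cell-free medium wells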
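Knockdown cells (IDH1KD HT-1080) received compounds 2 h after plating at 750 cells/well and were kept 48 h at 37 °C in 5% FBS RPMI. A CellTiter-Glo luminescence read gave % activity for curve fitting.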
* = called active by the depositor. Only some compounds are listed: those with a hit (about 19% of all), similar ones and a draw of the others. Unless noted, calls come from the whole dose curve; as a rule, active = well fitted curve in the direction sought with a large enough effect; inconclusive = small, poorly fitted or top-dose-only effect, or another doubt; inactive = no such curve, though single readings can be large; an effect the other way counts as inactive or inconclusive. Unless noted, % is set by controls: 0 for no effect and ±100 for the full control effect.

Results for CC(=O)NC(c1ccc(Cl)cc1Cl)c1ccc2cccnc2c1O (stereo unspecified) ?
DT40 TDP1 no CPT: 4.61µM*; TDP1 cell CPT: 3.66µM*; IL1B secr inh: 153.8; HT1080NT lethal: inconclusive; HT1080 IDH1KD tx: inconclusive

What do the screens show for `CC(C)(C)C(=O)Nc1cccc(-c2nc3ccccc3c(=O)o2)c1`?
DT40 TDP1 no CPT: -27.3%; TDP1 cell CPT: -15.8%; IL1B secr inh: 14.4; HT1080NT lethal: 20.1%; HT1080 IDH1KD tx: 13.6%

Results for Cn1cnnc1SCc1ccc(C(=O)N/N=C(/CCC(=O)O)c2ccc(C(C)(C)C)cc2)cc1 ?
DT40 TDP1 no CPT: -7.8%; TDP1 cell CPT: -0.7%; IL1B secr inh: 8.2; HT1080NT lethal: 1.2%; HT1080 IDH1KD tx: 12.1%

How did O=C(NC(Cc1ccccc1)C(=O)O)/C(=C/c1ccc(Cl)cc1)NC(=O)c1ccco1 (stereo unspecified) do in these assays?
DT40 TDP1 no CPT: -0.1%; TDP1 cell CPT: -5.6%; IL1B secr inh: -1.7; HT1080NT lethal: 8.6%; HT1080 IDH1KD tx: -0.2%

How did CCC(C(=O)NC1CCCCCC1)c1ccccc1 (stereo unspecified) do in these assays?
DT40 TDP1 no CPT: 1.5%; TDP1 cell CPT: -5.6%; IL1B secr inh: 15.4; HT1080NT lethal: -29.3%; HT1080 IDH1KD tx: -2.0%

Results for CCOC(=O)c1[nH]c2cc3c(cc2c1NC(=O)CN1CCc2ccccc2C1)OCO3 ?
DT40 TDP1 no CPT: 11.6µM*; TDP1 cell CPT: 16.4µM*; IL1B secr inh: -15.3; HT1080NT lethal: -2.4%; HT1080 IDH1KD tx: -24.4%

How did COc1ccccc1-c1cnc(C(O)c2cc(C)c(OC)c(C)c2)[nH]1 (stereo unspecified) do in these assays?
DT40 TDP1 no CPT: 23.1µM*; TDP1 cell CPT: 23.1µM*; IL1B secr inh: 16.8; HT1080NT lethal: inconclusive; HT1080 IDH1KD tx: inconclusive

What do the screens show for `O=C1Nc2ccccc2-n2nnnc2C1N1CCN(C(=O)C2CCCO2)CC1` (stereo unspecified)?
DT40 TDP1 no CPT: 1.3%; TDP1 cell CPT: 9.3%; IL1B secr inh: 23.3; HT1080NT lethal: 22.0%; HT1080 IDH1KD tx: 12.4%

How did O=C1C2C3CCCC3=C3CCCC3C2C(=O)N1c1ccc(F)cc1 (stereo unspecified) do in these assays?
DT40 TDP1 no CPT: 18.4µM*; TDP1 cell CPT: inconclusive; IL1B secr inh: 16.0; HT1080NT lethal: -3.7%; HT1080 IDH1KD tx: -6.3%

Results for CCOC(=O)COc1ccc2c(c1)C(=O)CC1(CCN(C(C)=O)CC1)O2 ?
DT40 TDP1 no CPT: -5.1%; TDP1 cell CPT: -14.7%; IL1B secr inh: 10.3; HT1080NT lethal: -0.4%; HT1080 IDH1KD tx: -2.3%

What do the screens show for `CC(C)C(=O)Nc1cccc(COc2cccc(CN(Cc3ccccc3)C(=O)OC(C)(C)C)c2)c1`?
DT40 TDP1 no CPT: inconclusive; TDP1 cell CPT: inconclusive; IL1B secr inh: 1.2; HT1080NT lethal: -0.7%; HT1080 IDH1KD tx: -13.0%

Results for Cc1ccc(C)c(NS(=O)(=O)c2ccc(-n3cccn3)cc2)c1 ?
DT40 TDP1 no CPT: inconclusive; TDP1 cell CPT: -38.8%; IL1B secr inh: 2.6; HT1080NT lethal: 1.8%; HT1080 IDH1KD tx: -23.1%

What do the screens show for `CCn1c(C)c(CS(=O)(=O)c2ccccc2)[nH]c1=O`?
DT40 TDP1 no CPT: 2.91µM*; TDP1 cell CPT: 4.11µM*; IL1B secr inh: -6.0; HT1080NT lethal: inconclusive; HT1080 IDH1KD tx: inconclusive

Results for Cc1ccc(NC(=O)CSc2nnc(CSc3nc(C)cc(C)n3)n2Cc2ccco2)c(C)c1 ?
DT40 TDP1 no CPT: inconclusive; TDP1 cell CPT: -22.1%; IL1B secr inh: inconclusive; HT1080NT lethal: -11.6%; HT1080 IDH1KD tx: -8.0%

How did CCc1ccc(NC(=O)[C@H](Cc2c[nH]c3ccccc23)NC(=O)[C@@H]2Cc3ccccc3CN2)cc1 do in these assays?
DT40 TDP1 no CPT: inconclusive; TDP1 cell CPT: 18.4µM*; IL1B secr inh: -3.0; HT1080NT lethal: inconclusive; HT1080 IDH1KD tx: inconclusive

How did COc1ccc(CCn2c(=N)c(C(=O)NCc3ccco3)cc3c(=O)n4ccccc4nc32)cc1OC do in these assays?
DT40 TDP1 no CPT: 6.51µM*; TDP1 cell CPT: 7.31µM*; IL1B secr inh: inconclusive; HT1080NT lethal: 0.0%; HT1080 IDH1KD tx: -3.3%

What do the screens show for `O=C1CC(N2CCOCC2)C(=O)N1Cc1ccc(N2CCCC2=O)cc1` (stereo unspecified)?
DT40 TDP1 no CPT: 13.1%; TDP1 cell CPT: 5.9%; IL1B secr inh: 0.0; HT1080NT lethal: 15.2%; HT1080 IDH1KD tx: 11.3%

Results for O=C(CC1NCCNC1=O)Nc1ccc([N+](=O)[O-])cc1 (stereo unspecified) ?
DT40 TDP1 no CPT: 2.8%; TDP1 cell CPT: 23.4%; IL1B secr inh: -1.8; HT1080NT lethal: 0.7%; HT1080 IDH1KD tx: 0.0%

How did Clc1cccc(Cl)c1/C=N/Nc1c(Cl)cncc1Cl do in these assays?
DT40 TDP1 no CPT: 3.26µM*; TDP1 cell CPT: 2.06µM*; IL1B secr inh: -82.5*; HT1080NT lethal: 2.31µM*; HT1080 IDH1KD tx: 5.17µM*

What do the screens show for `COc1ccccc1CNS(=O)(=O)c1c(C)nc2sc(C)cn2c1=O`?
DT40 TDP1 no CPT: 7.9%; TDP1 cell CPT: 10.5%

Results for CCN(CC)CCN(C(=O)c1ccc2c(c1)OCCO2)c1nc2c(Cl)cccc2s1 ?
DT40 TDP1 no CPT: inconclusive; TDP1 cell CPT: 18.4µM*; IL1B secr inh: -66.0*; HT1080NT lethal: -10.3%; HT1080 IDH1KD tx: -16.7%

How did CCCCN1C(C(=O)Nc2ncccn2)=C(O)c2ccccc2S1(=O)=O do in these assays?
DT40 TDP1 no CPT: -13.9%; TDP1 cell CPT: 4.5%; IL1B secr inh: -3.8; HT1080NT lethal: 8.1%; HT1080 IDH1KD tx: 13.9%

Results for CCn1c(SCC#N)nc2c(c1=O)C1(CCCC1)Cc1ccccc1-2 ?
DT40 TDP1 no CPT: -28.0%; TDP1 cell CPT: inconclusive; IL1B secr inh: -6.7; HT1080NT lethal: -2.5%; HT1080 IDH1KD tx: -22.5%

What do the screens show for `CC(=O)OC1CCC2(C)C(CCC3C2CC(=NO)C2(C)C(C(C)OC(C)=O)CCC32)C1` (stereo unspecified)?
DT40 TDP1 no CPT: 18.4µM*; TDP1 cell CPT: 14.6µM*; IL1B secr inh: -24.2; HT1080NT lethal: -4.8%; HT1080 IDH1KD tx: 6.1%

Results for O=C(c1ccc2c(c1)N(Cc1ccccc1F)C(=O)c1ccccc1S2=O)N1CCOCC1 (stereo unspecified) ?
DT40 TDP1 no CPT: -3.2%; TDP1 cell CPT: -8.3%

What do the screens show for `COCCn1c(N)c(N(Cc2ccccc2)C(=O)Cc2c(Cl)cccc2Cl)c(=O)[nH]c1=O`?
DT40 TDP1 no CPT: -2.7%; TDP1 cell CPT: 1.5%; IL1B secr inh: 13.6; HT1080NT lethal: 10.2%; HT1080 IDH1KD tx: inconclusive

Results for CC(=O)N1CCCc2cc(S(=O)(=O)N3CCCC(C(=O)Nc4ccc(C)c(F)c4)C3)ccc21 (stereo unspecified) ?
DT40 TDP1 no CPT: 20.6µM*; TDP1 cell CPT: inconclusive

Assay outcomes deposited in PubChem BioAssay by National Center for Advancing Translational Sciences (NCATS).
